About 2,000 (36%) of roughly 5,500 compounds were called active. Another 18% or so got no clear call; they are omitted. No stated cut-off is given here; in the data, active means normalized growth mostly below about 0.91 (no sharp cut-off); inconclusive means no clear call, values can overlap the other calls; inactive means mostly above about 0.92. Some of the results follow.
Test: chemical genetic growth profiling, strain panel (AID 1159580);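 further: tested at 20 µM; growth read once vehicle control cultures reached saturation at 30 °C; 1 = growth at the plate median or of vehicle wells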
Conditions: S. cerevisiae deletion strains, growth OD

Measured: normalized growth

COC(OC)c1ccc(C#N)c(=S)[nH]1
inactive: locus YAL013W, strain DEP1, stronger effect = lower value 1.01 | locus YBR229C, strain ROT2, stronger effect = lower value 1.02 | locus YCL061C, strain MRC1, stronger effect = lower value 1.01 | locus YDL101C, strain DUN1, stronger effect = lower value 1 | locus YDL134C, strain PPH21, stronger effect = lower value 1.01 | locus YDR150W, strain NUM1, stronger effect = lower value 0.996 | locus YEL061C, strain CIN8, stronger effect = lower value 1.01 | locus YGR078C, strain PAC10, stronger effect = lower value 0.989 | locus YHR030C, strain SLT2, stronger effect = lower value 1.08 | locus YHR087W, strain rtc3, stronger effect = lower value 1.03 | locus YJL187C, strain SWE1, stronger effect = lower value 0.994 | locus YJR043C, strain POL32, stronger effect = lower value 1.01 | locus YJR075W, strain HOC1, stronger effect = lower value 1 | locus YLR039C, strain RIC1, stronger effect = lower value 1.05 | locus YLR058C, strain SHM2 (second series), stronger effect = lower value 1.01 | locus YLR085C, strain ARP6, stronger effect = lower value 1.16 | locus YLR262C, strain YPT6, stronger effect = lower value 1 | locus YML094W, strain GIM5, stronger effect = lower value 1.04 | locus YMR219W, strain ESC1, stronger effect = lower value 1.01 | locus YMR263W, strain SAP30, stronger effect = lower value 1.02 | locus YMR307W, strain GAS1, stronger effect = lower value 1.06 | locus YNL153C, strain GIM3, stronger effect = lower value 1 | locus YNL298W, strain CLA4 (second series), stronger effect = lower value 1.02 | locus YNL322C, strain KRE1, stronger effect = lower value 1.01 | locus YNR030W, strain Alg12, stronger effect = lower value 0.992 | locus YPL055C, strain LGE1, stronger effect = lower value 1.04 | locus YPL241C, strain CIN2, stronger effect = lower value 1.11 | locus YPR135W, strain CTF4, stronger effect = lower value 1.1
